Test results from PubChem BioAssay AID1159580 (chemical genetic matrix, 2015).
Values joined by “and” are separate entries in the source; they are usually repeats but may differ in a detail not shown here. Equal values may be shown once. Among all 5,500 compounds or so, about 2,000 (36%) were called active. Roughly 18% stayed inconclusive and do not appear here. Rule as the data show it: active = normalized growth mostly below about 0.91 (no sharp cut-off); inconclusive = no clear call, values can overlap the other calls; inactive = mostly above about 0.92. This is one part of the list.

Experiment: chemical genetic growth profiling, strain panel (AID 1159580);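 also: tested at 20 µM; growth read once vehicle control cultures reached saturation at 30 °C; 1 = growth at the plate median or of vehicle wells; lower values mean less growth of the strain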
Settings: S. cerevisiae deletion strains, growth OD

Measured: normalized growth

C[C@]12CCC3c4ccc(O)cc4CCC3C1C[C@@H](O)[C@@H]2O (some centres undefined)
inactive: locus YAL013W, strain DEP1, stronger effect = lower value 0.994 | locus YAL021C, strain ccr4, stronger effect = lower value 1.01 | locus YAL026C, strain drs2, stronger effect = lower value 1 | locus YAL030W, strain snc1, stronger effect = lower value 1.02 | locus YBL061C, strain skt5, stronger effect = lower value 1.02 | locus YBR009C, strain hhf1, stronger effect = lower value 1.02 | locus YBR021W, strain FUR4, stronger effect = lower value 1.01 | locus YBR023C, strain chs3, stronger effect = lower value 1.03 | locus YBR171W, strain sec66, stronger effect = lower value 1.02 | locus YBR229C, strain ROT2, stronger effect = lower value 0.962 | locus YBR231C, strain swc5, stronger effect = lower value 0.988 | locus YBR279W, strain paf1, stronger effect = lower value 1.04 | locus YCL011C, strain gbp2, stronger effect = lower value 1.05 | locus YCL016C, strain dcc1, stronger effect = lower value 1.05 | locus YCL029C, strain bik1, stronger effect = lower value 0.984 | locus YCL061C, strain MRC1, stronger effect = lower value 1.03 | locus YCL069W, strain vba3, stronger effect = lower value 1.01 | locus YCR088W, strain abp1, stronger effect = lower value 1.01 | locus YDL005C, strain med2, stronger effect = lower value 1.02 | locus YDL035C, strain GPR1, stronger effect = lower value 0.969 | locus YDL040C, strain nat1, stronger effect = lower value 1.01 | locus YDL074C, strain BRE1, stronger effect = lower value 0.951 | locus YDL101C, strain DUN1, stronger effect = lower value 0.997 | locus YDL185W, strain tfp1, stronger effect = lower value 0.974 | locus YDL192W, strain arf1, stronger effect = lower value 0.985 | locus YDR001C, strain nth1, stronger effect = lower value 1.01 | locus YDR069C, strain doa4, stronger effect = lower value 1 | locus YDR101C, strain arx1, stronger effect = lower value 0.945 | locus YDR137W, strain rgp1, stronger effect = lower value 1.06 | locus YDR150W, strain NUM1, stronger effect = lower value 0.989 | locus YDR159W, strain sac3, stronger effect = lower value 0.979 | locus YDR162C, strain NBP2, stronger effect = lower value 0.968 | locus YDR195W, strain ref2 0.999 | locus YDR297W, strain sur2, stronger effect = lower value 1.03 | locus YDR318W, strain mcm21, stronger effect = lower value 1 | locus YDR334W, strain swr1, stronger effect = lower value 1.02 | locus YDR335W, strain msn5, stronger effect = lower value 1.02 | locus YDR388W, stronger effect = lower value 0.982 | locus YDR392W, strain spt3, stronger effect = lower value 1.01 | locus YDR502C, strain sam2, stronger effect = lower value 0.993 | locus YEL003W, strain gim4, stronger effect = lower value 0.994 | locus YEL037C, strain rad23, stronger effect = lower value 1.01 | locus YEL061C, strain CIN8 (second series), stronger effect = lower value 1.01 | locus YEL061C, strain CIN8, stronger effect = lower value 0.997 | locus YER015W, strain faa2, stronger effect = lower value 1.02 | locus YER016W, strain bim1, stronger effect = lower value 1 | locus YER110C, stronger effect = lower value 0.983 | locus YER111C, strain swi4, stronger effect = lower value 1.03 | locus YER155C, strain BEM2 (second series), stronger effect = lower value 1.02 | locus YER155C, strain BEM2, stronger effect = lower value 0.993 | locus YER167W, strain BCK2, stronger effect = lower value 1 | locus YFR010W, strain ubp6, stronger effect = lower value 1.01 | locus YGL078C, strain dbp3, stronger effect = lower value 0.995 | locus YGL086W, strain mad1, stronger effect = lower value 0.971 | locus YGL167C, strain pmr1, stronger effect = lower value 1.03 | locus YGL173C, strain kem1, stronger effect = lower value 1.01 | locus YGL227W, strain vid30, stronger effect = lower value 1.02 | locus YGL240W, strain doc1, stronger effect = lower value 1.03 | locus YGL248W, strain PDE1, stronger effect = lower value 0.988 | locus YGL253W, strain hxk2, stronger effect = lower value 1 | locus YGR135W, strain pre9, stronger effect = lower value 1.07 | locus YGR252W, strain gcn5, stronger effect = lower value 1.07 | locus YHR013C, strain ard1, stronger effect = lower value 1.05 | locus YHR027C, strain rpn1, stronger effect = lower value 1.02 | locus YHR030C, strain SLT2, stronger effect = lower value 0.993 and 1.01 | locus YHR079C, strain IRE1 (second series), stronger effect = lower value 0.987 | locus YHR079C, strain IRE1, stronger effect = lower value 0.992 | locus YHR094C, strain hxt1, stronger effect = lower value 0.984 | locus YHR129C, strain ARP1, stronger effect = lower value 0.994 | locus YHR142W, strain chs7, stronger effect = lower value 1.02 | locus YHR200W, strain rpn10, stronger effect = lower value 1 | locus YIL066C, strain RNR3, stronger effect = lower value 0.977 | locus YIL073C, strain SPO22, stronger effect = lower value 0.991 | locus YIL125W, strain kgd1, stronger effect = lower value 0.985 | locus YIR030C, strain dcg1, stronger effect = lower value 0.994 | locus YJL092W, strain hpr5, stronger effect = lower value 1.02 | locus YJL095W, strain BCK1 (second series), stronger effect = lower value 1.02 | locus YJL095W, strain BCK1, stronger effect = lower value 1 and 0.994 | locus YJL115W, strain asf1, stronger effect = lower value 1.02 | locus YJL129C, strain trk1, stronger effect = lower value 1.03 | locus YJL134W, strain LCB3, stronger effect = lower value 0.989 | locus YJL154C, strain vps35, stronger effect = lower value 1.01 | locus YJL164C, strain tpk1, stronger effect = lower value 1.01 | locus YJL166W, strain qcr8, stronger effect = lower value 1.05 | locus YJL168C, strain set2, stronger effect = lower value 1.01 | locus YJL187C, strain SWE1 (second series), stronger effect = lower value 0.996 | locus YJL187C, strain SWE1, stronger effect = lower value 1.04 | locus YJR043C, strain POL32, stronger effect = lower value 0.976 | locus YJR066W, strain TOR1, stronger effect = lower value 0.97 | locus YJR075W, strain HOC1, stronger effect = lower value 0.992 | locus YKL009W, strain mrt4, stronger effect = lower value 0.973 | locus YKL068W, stronger effect = lower value 0.986 | locus YKL085W, strain MDH1 (second series), stronger effect = lower value 1.01 | locus YKL085W, strain MDH1, stronger effect = lower value 1.01 | locus YKL160W, strain elf1, stronger effect = lower value 1.05 | locus YKR001C, strain vps1, stronger effect = lower value 0.972 | locus YKR026C, strain gcn3, stronger effect = lower value 1.02 | locus YKR091W, strain srl3, stronger effect = lower value 1.02 | locus YLL001W, strain dnm1, stronger effect = lower value 1.05 | locus YLL026W, stronger effect = lower value 1.02 | locus YLL041C, strain sdh2, stronger effect = lower value 1.01 | locus YLR027C, strain aat2, stronger effect = lower value 1.01 | locus YLR039C, strain RIC1, stronger effect = lower value 1.03 | locus YLR058C, strain SHM2, stronger effect = lower value 0.977 | locus YLR102C, strain apc9, stronger effect = lower value 0.996 | locus YLR113W, strain HOG1, stronger effect = lower value 0.97 | locus YLR221C, strain rsa3, stronger effect = lower value 1.05 | locus YLR258W, strain gsy2, stronger effect = lower value 1.01 | locus YLR262C, strain YPT6 (second series), stronger effect = lower value 1.04 | locus YLR262C, strain YPT6, stronger effect = lower value 0.925 | locus YLR268W, strain sec22, stronger effect = lower value 0.987 | locus YLR320W, strain mms22, stronger effect = lower value 1.07 | locus YLR330W, strain CHS5, stronger effect = lower value 0.984 | locus YLR342W, strain FKS1 (second series), stronger effect = lower value 0.999 | locus YLR342W, strain FKS1, stronger effect = lower value 1.02 | locus YLR357W, strain rsc2, stronger effect = lower value 1.03 | locus YLR370C, strain arc18, stronger effect = lower value 1.02 | locus YLR371W, strain rom2, stronger effect = lower value 1.01 | locus YLR384C, strain iki3, stronger effect = lower value 1.02 | locus YLR418C, strain cdc73, stronger effect = lower value 1.02 | locus YML016C, strain PPZ1, stronger effect = lower value 0.989 | locus YML032C, strain rad52, stronger effect = lower value 0.967 | locus YML120C, strain ndi1, stronger effect = lower value 1.04 | locus YML124C, strain tub3, stronger effect = lower value 0.996 | locus YMR058W, strain fet3, stronger effect = lower value 1.01 | locus YMR078C, strain ctf18, stronger effect = lower value 0.991 | locus YMR125W, strain sto1, stronger effect = lower value 1.02 | locus YMR129W, stronger effect = lower value 1 | locus YMR205C, strain PFK2, stronger effect = lower value 1.04 | locus YMR223W, strain ubp8, stronger effect = lower value 1.02 | locus YMR231W, strain pep5, stronger effect = lower value 1.02 | locus YMR307W, strain GAS1, stronger effect = lower value 0.954 | locus YNL067W, strain RPL9B, stronger effect = lower value 0.994 | locus YNL071W, strain lat1, stronger effect = lower value 1.02 | locus YNL153C, strain GIM3, stronger effect = lower value 0.976 | locus YNL183C, strain NPR1, stronger effect = lower value 0.962 | locus YNL209W, strain ssb2, stronger effect = lower value 1.03 | locus YNL233W, strain BNI4, stronger effect = lower value 0.987 | locus YNL248C, strain rpa49, stronger effect = lower value 1.05 | locus YNL250W, strain rad50, stronger effect = lower value 0.987 | locus YNL271C, strain bni1, stronger effect = lower value 0.991 | locus YNL298W, strain CLA4, stronger effect = lower value 0.99 | locus YNL307C, strain MCK1, stronger effect = lower value 0.999 | locus YNL322C, strain KRE1 (second series), stronger effect = lower value 1.05 | locus YNR049C, strain mso1, stronger effect = lower value 1.02 | locus YNR052C, strain pop2, stronger effect = lower value 0.982 | locus YOL012C, strain htz1 1.25 | locus YOL147C, strain pex11, stronger effect = lower value 0.993 | locus YOR001W, strain rrp6, stronger effect = lower value 0.998 | locus YOR061W, strain CKA2, stronger effect = lower value 0.973 | locus YOR069W, strain VPS5, stronger effect = lower value 0.997 | locus YOR070C, strain gyp1, stronger effect = lower value 1.02 | locus YOR080W, strain dia2, stronger effect = lower value 1.02 | locus YOR083W, strain WHI5, stronger effect = lower value 1.06 | locus YOR106W, strain vam3, stronger effect = lower value 1.03 | locus YOR136W, strain idh2, stronger effect = lower value 0.987 | locus YOR144C, strain elg1, stronger effect = lower value 0.993 | locus YOR184W, strain ser1, stronger effect = lower value 1 | locus YOR231W, strain MKK1, stronger effect = lower value 0.972 | locus YOR265W, strain rbl2, stronger effect = lower value 1.02 | locus YOR270C, strain vph1, stronger effect = lower value 1.04 | locus YOR290C, strain snf2, stronger effect = lower value 0.975 | locus YOR316C, strain cot1, stronger effect = lower value 0.985 | locus YPL051W, strain arl3, stronger effect = lower value 1.02 | locus YPL078C, strain atp4, stronger effect = lower value 1.05 | locus YPL106C, strain sse1, stronger effect = lower value 1.06 | locus YPL240C, strain hsp82, stronger effect = lower value 1.03 | locus YPL241C, strain CIN2, stronger effect = lower value 0.989 | locus YPL256C, strain CLN2, stronger effect = lower value 1 | locus YPR119W, strain clb2, stronger effect = lower value 0.989 | locus YPR141C, strain kar3, stronger effect = lower value 0.989 | locus YPR163C, strain tif3, stronger effect = lower value 0.996 | locus YPR167C, strain met16, stronger effect = lower value 0.999 | strain wtn01, stronger effect = lower value 1.01
